Source: PubChem
This is one part of a sample in which hits are shown more often than they occur.
PRC2 inh: inhibitors of human EZH2/PRC2 methyltransferase | PRC2 H3K27 methylation, DELFIA TRF, 1 h | inhibition, % at 12.5 µM | 0.35% of 57,000 active | AID 651548;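 active = mean inhibition of replicates at least 50% and every single replicate also reaching 50%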;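 also: dimethyl H3K27 on biotinylated H3 21-44 peptide detected by antibody; plate controls were median neutral control wells for no effect and median positive control wells for full effect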
Target sequence (Q15910 whole entry, looked up): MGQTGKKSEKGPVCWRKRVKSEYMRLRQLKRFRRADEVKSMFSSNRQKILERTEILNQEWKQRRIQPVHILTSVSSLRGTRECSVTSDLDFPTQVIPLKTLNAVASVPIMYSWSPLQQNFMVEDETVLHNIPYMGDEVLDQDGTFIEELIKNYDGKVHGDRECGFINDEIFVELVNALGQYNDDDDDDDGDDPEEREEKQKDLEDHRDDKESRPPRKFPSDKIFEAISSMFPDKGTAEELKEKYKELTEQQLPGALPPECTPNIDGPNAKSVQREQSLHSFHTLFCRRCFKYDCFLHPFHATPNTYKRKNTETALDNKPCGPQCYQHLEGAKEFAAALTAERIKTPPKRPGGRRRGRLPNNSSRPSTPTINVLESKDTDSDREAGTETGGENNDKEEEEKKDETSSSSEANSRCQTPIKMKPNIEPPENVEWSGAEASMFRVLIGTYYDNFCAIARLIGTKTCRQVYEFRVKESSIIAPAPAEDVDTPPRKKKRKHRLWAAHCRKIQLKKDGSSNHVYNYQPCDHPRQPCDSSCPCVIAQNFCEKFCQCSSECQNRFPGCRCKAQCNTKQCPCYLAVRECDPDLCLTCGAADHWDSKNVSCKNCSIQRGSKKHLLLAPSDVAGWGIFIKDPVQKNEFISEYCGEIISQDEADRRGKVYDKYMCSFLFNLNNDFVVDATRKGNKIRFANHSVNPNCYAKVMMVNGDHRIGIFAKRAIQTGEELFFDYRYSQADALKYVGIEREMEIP
Numbers without * were called inactive.

Screening CN(C)CCCOc1ccc(/C=N/NC(=O)c2ccccn2)cc1 returned PRC2 inh 17.4.
Screening COc1ccc(S(=O)(=O)N(C)CC(=O)N2CCOCC2)cc1OC returned PRC2 inh 5.8.
CC1C(=O)C23CC(O)C4C(C)(C(=O)OC5OC(CO)C(O)C(O)C5O)CCCC4(C)C2(O)CCC1C3 (stereo not drawn) was read as PRC2 inh 0.0.
`CCc1cccc(C)c1NC(=O)CSc1nnc(-c2ccc(OC)cc2)n1C` gave PRC2 inh 2.9.
Screening O=C(NN=C1CCCCCC1)c1ccccc1O returned PRC2 inh 17.5.
CS(=O)(=O)N(CC(=O)Nc1ccc(F)cc1F)c1ccc(Br)cc1 was read as PRC2 inh 1.6.
For O=C(COc1ccc2ccccc2c1)Nc1ccccc1-c1nc2ccccc2s1 the results were PRC2 inh -4.1.
Screening Cc1ccc(N(C(C)C(=O)Nc2ccc(I)cc2)S(C)(=O)=O)cc1C (stereo not drawn) returned PRC2 inh 21.8.
For COc1cc(C[C@H]2CO[C@H](c3ccc(O[C@@H]4O[C@H](CO)[C@@H](O)[C@H](O)[C@H]4O)c(OC)c3)[C@H]2CO)ccc1O the results were PRC2 inh 99.5*.
Cc1cc(C)nc(SCC(O)COc2ccc(Cl)cc2)n1 (stereo not drawn) was read as PRC2 inh 3.7.
COc1cc(/C=C/c2cc(O)cc(O[C@@H]3O[C@H](CO)[C@@H](O)[C@H](O)[C@H]3O)c2)ccc1O[C@@H]1O[C@H](CO)[C@@H](O)[C@H](O)[C@H]1O was read as PRC2 inh 28.0.
COC(=O)[C@H](Cc1ccc(N=[N+]=[N-])cc1)N1CC(/C=C/[C@@H](O)Cc2ccccc2)=C[C@@H](C2CC2)O1 was read as PRC2 inh -0.4.
CC(CC(N)=O)OC(=O)c1cc(Cl)cc(O)c1O (stereo not drawn) was read as PRC2 inh 2.1.
Screening Oc1ccc(CCCCC(CCc2ccc(O)cc2)O[C@@H]2OC[C@@H](O)[C@H](O)[C@H]2O)cc1 (stereo partly drawn) returned PRC2 inh 11.4.
CSc1nc(N2CCCCC2)c2c(c1C#N)CCCC2 was read as PRC2 inh 62.6*.
For O=C(CSc1nnc(-c2ccc(Br)cc2)o1)Nc1ccc(Cl)c(Cl)c1 the results were PRC2 inh -4.7.
Cc1cc(C(=O)CSc2nnnn2-c2ccccc2)c(C)n1-c1cc(F)ccc1F was read as PRC2 inh 7.9.
`N#Cc1ccccc1NC(=O)CCCN1C(=O)c2ccccc2C1=O` gave PRC2 inh 3.7.
CN(C)/C=C/C=C1C(=O)CCCC1=O was read as PRC2 inh 53.6*.
Screening O=C(NO)c1ccc(C(=O)N/N=C/c2ccc(O)c(O)c2O)cc1 returned PRC2 inh 89.1*.
For O=C(CCCCCCC(=O)Nc1ccccc1O)N/N=C/c1ccc(F)cc1 the results were PRC2 inh -3.0.
COC(=O)CCCCCCC(=O)N/N=C/c1ccc(OC)cc1OC was read as PRC2 inh 7.9.
Screening COc1ccc(NC(=O)CSc2ncnc3scc(-c4ccccc4)c23)c([N+](=O)[O-])c1 returned PRC2 inh 0.0.
Cc1nnc(SCC(=O)c2c(C)[nH]c3ccccc23)s1 was read as PRC2 inh -21.8.
Screening COc1ccc(-c2cc(=O)c3c(O)c(OC)c(O[C@H]4O[C@H](CO[C@@H]5O[C@@H](C)[C@H](O)[C@@H](O)[C@H]5O)[C@@H](O)[C@H](O)[C@H]4O)cc3o2)cc1 returned PRC2 inh -1.2.
For O=C(CCSc1nnnn1-c1ccccc1)Nc1ccc(Cl)cc1 the results were PRC2 inh 18.1.
Screening C=C(C(=O)O[C@@H]1O[C@H](CO)[C@@H](O)[C@H](O)[C@H]1O)[C@@H]1CC[C@@]2(C)C[C@H](O)C[C@@](C)(O)C2C1 (stereo partly drawn) returned PRC2 inh 64.1*.
For COC(=O)c1ccccc1NC(=O)c1ccc(COc2ccccc2)o1 the results were PRC2 inh 53.2*.
`COc1ccc(C(=O)Nc2ccc(CN3C(=O)[C@]4(O[C@H](CC(=O)N5Cc6ccccc6C[C@H]5CO)[C@@H]([Si](C)(C)c5ccc(OC)cc5)[C@@H]4C)c4ccccc43)cc2)cc1` gave PRC2 inh -1.5.
For O=S(=O)(NCc1ccco1)c1ccc(Oc2ccccc2)cc1 the results were PRC2 inh -9.4.
For COc1cccc(C2CC(C(F)(F)F)n3nc(C(=O)Nc4cc(C)nn4-c4ccccc4)cc3N2)c1 (stereo not drawn) the results were PRC2 inh 4.7.
Screening NC(=O)C1CCN(C(=O)CSc2nnnn2-c2ccccc2)CC1 returned PRC2 inh -5.2.
`CC1(C)COC(CCC/C=N/NC(=O)CCCCCC(=O)NO)OC1` gave PRC2 inh -49.2.
For O=C(OCC1OC(Oc2ccc(O)cc2COC(=O)C2(O)C(O)CCC(=O)C2O)C(O)C(O)C1O)c1ccccc1 (stereo not drawn) the results were PRC2 inh 22.1.
Screening COC(=O)[C@H](Cc1ccccc1)N1C(=O)O[C@H](Cc2ccccc2)[C@@H]1/C=C/C1CC1 returned PRC2 inh 55.8*.
O=C(/C=C/c1ccc(O)cc1)O[C@@H]1CC(O)(C(=O)O)C[C@@H](OC(=O)/C=C/c2ccc(O)cc2)C1O (stereo partly drawn) was read as PRC2 inh 76.3*.
`Cc1ccc(S(=O)(=O)NC(=O)COc2cccc3ccccc23)c(C)c1` gave PRC2 inh 25.1.
For COc1cccc(C#Cc2cnc3c(c2)C(=O)N([C@@H](C)CO)C[C@@H](C)[C@@H](CN(C)C(=O)C2CCCCC2)O3)c1 the results were PRC2 inh -10.0.
`CC1(C)CC[C@]2(C(=O)O[C@@H]3O[C@H](CO)[C@@H](O)[C@H](O)[C@H]3O)CC[C@]3(C)C(=CCC4[C@@]5(C)CC[C@H](O[C@@H]6O[C@H](C(=O)O)[C@@H](O)[C@H](O)[C@H]6O)[C@@](C)(CO)C5CC[C@]43C)C2C1` (stereo partly drawn) gave PRC2 inh 2.9.
Screening Cc1ccc(O)c(/C=N/NC(=O)c2ccccc2O)c1 returned PRC2 inh -31.9.
`Cc1cc(C)c(NC(=O)CN(c2ccc(Br)cc2)S(C)(=O)=O)c(C)c1` gave PRC2 inh 22.4.
CCCCCCCCc1ccc(-c2ccc(C(=O)O)cc2)cc1 was read as PRC2 inh 72.0*.
Screening COc1cc(O)c(CC=C(C)C)cc1C(=O)/C=C/c1ccc(O)c(CC=C(C)C)c1 returned PRC2 inh 24.3.
For O=C(NO)c1cccc(C(=O)N/N=C/c2ccoc2)c1 the results were PRC2 inh 7.8.
Screening Cc1ccc(NC(=O)CSc2nc3ccccc3s2)cc1Cl returned PRC2 inh 47.7.
O=C(O)CCCCCC(=O)N/N=C/c1cn(S(=O)(=O)c2ccccc2)c2ccccc12 was read as PRC2 inh 0.1.
`O=C(N/N=C/c1ccc(O)c(O)c1O)c1ccccc1O` gave PRC2 inh 20.0.
For COC(=O)c1c(-c2ccc(Br)cc2)csc1NC(=O)C1CCCCC1C(=O)O (stereo not drawn) the results were PRC2 inh 25.0.
CCN1CCOC(CC(=O)Nc2cc(C(=O)OC)cc(C(=O)OC)c2)C1=O (stereo not drawn) was read as PRC2 inh 1.3.
O=C(O)CCCCCCC(=O)N/N=C/c1ccc(N(c2ccccc2)c2ccccc2)cc1 was read as PRC2 inh 62.6*.
`COc1ccc(NCc2ccc(C(=O)Nc3ccccc3N)cc2)cc1OC` gave PRC2 inh 6.1.
COc1ccc(-n2nc3cc(C)c(NC(=O)COc4ccc(Cl)cc4Cl)cc3n2)cc1 was read as PRC2 inh 4.3.
For C/C(=C\C(=O)O)CCC1C(C)(O)CCC2C(C)(CO)CCCC12C (stereo not drawn) the results were PRC2 inh 65.4*.
`Cc1ccc(C(=O)Nc2ccc(OCC(=O)O)cc2)cc1` gave PRC2 inh 27.3.
For COC(=O)CCCCCCC(=O)N/N=C/c1ccc(-c2ccccc2)c(F)c1 the results were PRC2 inh 60.0*.
